According to PubChem BioAssay (NCATS):
Records with an inconclusive call do not appear. Activity calls are given as the source filed them. Unless noted, calls come from the whole dose curve.

Key:
[1] = target: Glucocorticoid receptor (Homo sapiens) (UniProt P04150); experiment: qHTS assay for small molecule agonists of glucocorticoid receptor signaling (AID 588532; active = well fitted curve in the direction sought with a large enough effect in the signal ratio, with a control signal flat; the % refers to the signal ratio;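 note: 100% = dexamethasone at 0.1 µM and 0% = DMSO only wells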); conditions: HeLa MMTV-bla, beta-lactamase ratio, agonist, 18 h; activation: stronger effect = higher value, percent of dexamethasone control, DMSO zero
In short: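 Titration series, up to 92 uM, applied to GRE-bla HeLa cells for 18 h at 37 C. Detection by CCF4 FRET substrate after 2 h at RT.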

[2] = target: Glucocorticoid receptor (Homo sapiens) (UniProt P04150); experiment: qHTS assay for small molecule antagonists of glucocorticoid receptor signaling (AID 588533; active = well fitted inhibition curve with a large enough effect in the signal ratio, with a control signal flat, not every such curve was filed as active; the % refers to the signal ratio;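 note: cells stimulated with 2 nM dexamethasone as agonist; % is set by controls: 0 for no effect and ±100 for the full control effect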)
In short: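 Antagonist-mode qHTS: compound titrations added to GRE-bla HeLa cells, then dexamethasone 2 nM final; 18 h, 37 C. CCF4 FRET fluorescence normalized to dexamethasone and DMSO; IC50 from Hill fit.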

[3] = target: Peroxisome proliferator-activated receptor delta (Homo sapiens) (UniProt Q03181); experiment: qHTS assay for small molecule agonists of peroxisome proliferator-activated receptor delta signaling (AID 588534);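 note: 0% = DMSO basal wells and 100% = positive control agonist at 10 µM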
In short: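 Titration series tested in agonist mode on beta-lactamase reporter cells; 18 hrs at 37 C after a 5 hr pre-incubation. Readout: CCF4 fluorescence, 2 hrs RT. Hill equation gives EC50 and maximal response.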

[4] = qHTS assay for small molecule antagonists of peroxisome proliferator-activated receptor delta signaling (AID 588535; active = well fitted inhibition curve with a large enough effect in the signal ratio, with a control signal flat, not every such curve was filed as active; the % refers to the signal ratio;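 for max response: cells co-treated with a PPAR-delta agonist as stimulator during compound exposure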); conditions: HEK293T PPARd-UAS-bla, beta-lactamase FRET ratio, 18 h; 460 nm channel
In short: (§1)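 Compounds tested in titration on PPAR-delta-UAS-bla HEK293T cells grown in charcoal/dextran-stripped serum (2%); beta-lactamase activity read via CCF4 emission at 460 and 530 nm.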

[5] = target: Peroxisome proliferator-activated receptor delta (Homo sapiens) (UniProt Q03181); experiment: as above
In short: as §1

[6] = target: Peroxisome proliferator-activated receptor gamma (Homo sapiens) (UniProt P37231); experiment: qHTS assay for small molecule agonists of peroxisome proliferator-activated receptor gamma signaling (AID 588536; active = well fitted curve in the direction sought with a large enough effect in the signal ratio, with a control signal flat, not every such curve was filed as active; the % refers to the signal ratio;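 note: 0% = DMSO basal wells and 100% = rosiglitazone at 2 µM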)
In short: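 This is an agonist-mode beta-lactamase reporter assay in HEK293 PPAR-gamma-UAS-bla cells with 1% charcoal/dextran FBS. Compound titrations ran 16 h at 37 C before CCF4 detection. EC50 and efficacy are Hill fits scaled to 2 uM rosiglitazone (100%) and DMSO basal.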

[7] = target: Vitamin D3 receptor (Homo sapiens) (UniProt P11473); experiment: qHTS assay for small molecule antagonists of vitamin D receptor signaling (AID 588541);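 note: receptor activated by calcitriol during compound treatment; series mostly up to about 77 µM; % is set by controls: 0 for no effect and ±100 for the full control effect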
In short: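 VDR-UAS-bla HEK293T cells (2000/well, 2% charcoal-stripped FBS) were treated with titrated compounds plus 1-alpha,25-dihydroxyvitamin D3 (50 nM or 3 nM final) for 16 h at 37 C. CCF4 beta-lactamase fluorescence was read; Hill fits gave IC50.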

[8] = target: Vitamin D3 receptor (Homo sapiens) (UniProt P11473); experiment: qHTS assay for small molecule agonists of vitamin D receptor signaling (AID 588543);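 note: 0% = DMSO basal and 100% = reference agonist control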
In short: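 VDR-UAS-bla HEK293T cells, 2000/well, 2% charcoal-stripped FBS; compound titration 16 h at 37 C; CCF4 beta-lactamase ratio read. Normalized to 50 nM 1-alpha,25-dihydroxyvitamin D3 (100%) and DMSO; Hill fit gives EC50, efficacy.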

[9] = qHTS assay for small molecule agonists of retinoid X receptor alpha signaling (AID 588544); conditions: HEK293T RXRa-UAS-bla, beta-lactamase reporter, 18 h; 530 nm emission;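 for activation: 0% = DMSO basal wells and 100% = reference agonist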
[10] = target: Retinoic acid receptor RXR-alpha (Homo sapiens) (UniProt P19793); experiment: as above
[11] = target: Thyroid hormone receptor beta (Homo sapiens) (UniProt P10828); experiment: qHTS assay for small molecule agonists of thyroid hormone receptor beta signaling (AID 588545);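 note: 0% = DMSO only and 100% = 10 nM T3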
In short: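 TR-UAS-bla-GripTite HEK 293 cells in medium with 2% charcoal/dextran FBS, 0.1 mM NEAA and 1 mM sodium pyruvate were treated with titrated compounds for 18 hrs at 37 C. Beta-lactamase reporter was read with CCF4 dye (ex 405, em 460/530 nm); EC50 from Hill fits.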

[12] = qHTS assay for small molecule antagonists of retinoid X receptor alpha signaling (AID 588546; active = well fitted inhibition curve with a large enough effect in the signal ratio, with a control signal flat, not every such curve was filed as active; the % refers to the signal ratio;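 note: cells stimulated with 9-cis-retinoic acid as agonist; % is set by controls: 0 for no effect and ±100 for the full control effect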); conditions: HEK293T RXRa-UAS-bla, beta-lactamase ratio, antagonist mode; measured here: W530 green channel, cytotoxicity proxy
In short: (§2)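 Beta-lactamase reporter inhibition, read as CCF4 fluorescence ratio (ex 405, em 460/530 nm) after 2 h at RT. HEK293T UAS-bla cells, 2500/well, were stimulated with 9-cis-RA at 500 or 100 nM final alongside test compound for 18 h at 37 C.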

[13] = target: Retinoic acid receptor RXR-alpha (Homo sapiens) (UniProt P19793); experiment: as above; conditions: HEK293T RXRa-UAS-bla, beta-lactamase ratio, antagonist mode
In short: as §2

[14] = target: Thyroid hormone receptor beta (Homo sapiens) (UniProt P10828); experiment: qHTS assay for small molecule antagonists of thyroid hormone receptor beta signaling (AID 588547; active = well fitted inhibition curve with a large enough effect in the signal ratio, with a control signal flat, not every such curve was filed as active; the % refers to the signal ratio;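 note: cells stimulated with 0.4 nM T3 agonist during compound exposure; series mostly up to about 77 µM; % is set by controls: 0 for no effect and ±100 for the full control effect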); conditions: TR-UAS-bla HEK293, beta-lactamase ratio, antagonist mode, 18 h
In short: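 TR-UAS-bla GripTite HEK293 cells in 2% charcoal/dextran FBS medium were preincubated 4 h at 37 C, given compound (0.59 nM to 92 uM) plus 0.4 nM T3 (final) for 18 h, then CCF4 for 2 h at RT; Hill fit gave IC50.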

[15] = qHTS assay for small molecule activators of the p53 signaling pathway (AID 651743; active = well fitted activation curve with a large enough effect in the signal ratio, not every such curve was filed as active; the % refers to the signal ratio; note: potency is the fitted concentration of half-maximal effect; for activation: series mostly up to about 92 µM; % of control where 0% means no effect); conditions: HCT-116 p53RE-bla, beta-lactamase FRET ratio, 16 h; activation: stronger effect = higher value
In short: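 Here HCT-116 cells with an integrated p53-responsive beta-lactamase gene were incubated with compounds (16 hours, 37 C) after a 5-hour plating period; beta-lactamase activity was detected as fluorescence intensity via B/G FRET substrate.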

[16] = qHTS assay for small molecule activators of the nuclear factor-kappa B (NF-kB) signaling pathway (AID 651749; active = well fitted activation curve with a large enough effect in the signal ratio; the % refers to the signal ratio; note: series mostly up to about 77 µM; % of control where 0% means no effect); conditions: NF-kB-bla ME-180 cells, beta-lactamase FRET ratio, 16 h; activation: stronger effect = higher value
In short: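 Beta-lactamase reporter expression, controlled by NF-kB response elements in ME-180 cells, was quantified fluorometrically via FRET disruption; cells at 2,000/well had been incubated with 23 nL test compound for 16 hr.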

[17] = qHTS assay for environmental chemicals that activate the Aryl hydrocarbon Receptor (AhR) signaling pathway (AID 651777; active = well fitted curve in the direction sought with a large enough effect; an effect the other way counts as inactive or inconclusive; note: % of control where 0% means no effect; nearly all actives have a fitted effect of over 15% in size); conditions: 1A2-DRE human hepatoma cells, luciferase, 24 h; activation: stronger effect = higher value
In short: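 Concentration–response screening used 1,200 1A2-DRE cells per well, 24 hr compound exposure (37 C, 5% CO2), and One-Glo luminescence as the AhR-driven CYP1A2 reporter signal.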

[18] = target: Peroxisome proliferator-activated receptor alpha (Homo sapiens) (UniProt Q07869); experiment: qHTS assay for small molecule agonists of the peroxisome proliferator-activated receptor alpha (PPARalpha) signaling pathway (AID 651778; active = well fitted curve in the direction sought with a large enough effect; an effect the other way counts as inactive or inconclusive; note: % of control where 0% means no effect); conditions: PathHunter PPARalpha complementation, chemiluminescence, 6 h; max response: stronger effect = higher value
In short: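 Cells plated at 2,000/well and held overnight at 37 C, 5% CO2, then compound added by pin tool for 6 hr; after PathHunter detection reagent and 60 min at room temperature, chemiluminescence from enzyme complementation was read.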

[19] = qHTS assay for cell viability of HEK293 cells (AID 743288; active = well fitted curve in the direction sought with a large enough effect; an effect the other way counts as inactive or inconclusive; note: % is set by controls: 0 for no effect and ±100 for the full control effect; nearly all actives have a fitted effect of over 50% in size); conditions: ATP luminescence (CellTiter-Glo), 18 h; max response: stronger effect = lower value
In short: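 Steps: plate 2,000 parental HEK293 cells per well; incubate ≥5 h, 37 C; add compounds in DMSO; incubate 18 h, 37 C; add CellTiter-Glo; wait 30 min at room temperature; read luminescence.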

[20] = qHTS assay for cell viability of the p53RE-bla HCT-116 cell line (AID 743292; active = well fitted curve in the direction sought with a large enough effect; an effect the other way counts as inactive or inconclusive; note: % is set by controls: 0 for no effect and ±100 for the full control effect; nearly all actives have a fitted effect of over 55% in size)
In short: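 Compound-exposed HCT-116 (p53RE-bla) cells, 4,000 per well, were kept 16 h at 37 C following a 5 h preincubation. Cell number was estimated from total ATP by CellTiter-Glo luminescence read after 30 min at room temperature.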

[21] = target: Nuclear receptor subfamily 1 group I member 2 (Rattus norvegicus) (UniProt Q9R1A7); experiment: qHTS assay for small molecule activators of the rat pregnane X receptor (rPXR) signaling pathway (AID 651751; call rule not given here; note: 0% is about no effect); conditions: rPXR reporter cells, luciferase (One-Glo), 24 h
[22] = qHTS assay for small molecule activators of the human pregnane X receptor (PXR) signaling pathway (AID 720659; call rule not given here; note: 0% is about no effect)
[23] = target: Bile acid receptor (Homo sapiens) (UniProt Q96RI1); experiment: qHTS assay for small molecule agonists of farnesoid X receptor signaling (AID 588527); conditions: HEK293T FXR-UAS-bla, beta-lactamase ratio, 16 h; activation: stronger effect = higher value;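 note: series mostly up to about 77 µM; 0% = vehicle basal and 100% = reference agonist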
In short: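 Agonist-mode beta-lactamase reporter in GeneBLAzer FXR-UAS-bla HEK293T cells, titration up to 92 uM, 16 h exposure at 37 C, CCF4 fluorescence. Response scaled to DMSO (0%) and 100 uM chenodeoxycholic acid (100%), then Hill-fitted for EC50 and efficacy.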

[24] = qHTS assay for small molecule agonists of the antioxidant response element (ARE) signaling pathway measured by Nrf2-dependant transcriptional activity (AID 720636; active = well fitted curve in the direction sought with a large enough effect in the repeat runs; an effect the other way counts as inactive or inconclusive;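 note: HepG2 cells with an ARE-driven luciferase reporter; % of control where 0% means no effect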)
In short: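 Attachment 6 hr at 37 C, then compound versus DMSO vehicle for 16 hr in ARE-luc HepG2 cells (1% dialyzed FBS); luminescence recorded 30 min after ONE-Glo addition at room temperature.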

[25] = qHTS assay for small molecule agonists of the antioxidant response element (ARE) signaling pathway measured by Nrf2-dependant transcriptional activity - cell viability counter screen (AID 720653; active = well fitted curve in the direction sought with a large enough effect in the repeat runs; an effect the other way counts as inactive or inconclusive; note: % is set by controls: 0 for no effect and ±100 for the full control effect); conditions: ARE-bla HepG2 viability, CellTiter-Glo ATP luminescence, 16 h; max response: stronger effect = lower value
In short: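 ARE-bla HepG2 cells (2,000/well) rested 5 hrs at 37C/5% CO2, then exposed to compounds in DMSO for 16 hrs. Viability was read in the same wells as intracellular ATP by luminescence, 30 min at room temperature after reagent addition.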

Chain of Thyroid hormone receptor beta (Homo sapiens) (P10828 whole entry, looked up): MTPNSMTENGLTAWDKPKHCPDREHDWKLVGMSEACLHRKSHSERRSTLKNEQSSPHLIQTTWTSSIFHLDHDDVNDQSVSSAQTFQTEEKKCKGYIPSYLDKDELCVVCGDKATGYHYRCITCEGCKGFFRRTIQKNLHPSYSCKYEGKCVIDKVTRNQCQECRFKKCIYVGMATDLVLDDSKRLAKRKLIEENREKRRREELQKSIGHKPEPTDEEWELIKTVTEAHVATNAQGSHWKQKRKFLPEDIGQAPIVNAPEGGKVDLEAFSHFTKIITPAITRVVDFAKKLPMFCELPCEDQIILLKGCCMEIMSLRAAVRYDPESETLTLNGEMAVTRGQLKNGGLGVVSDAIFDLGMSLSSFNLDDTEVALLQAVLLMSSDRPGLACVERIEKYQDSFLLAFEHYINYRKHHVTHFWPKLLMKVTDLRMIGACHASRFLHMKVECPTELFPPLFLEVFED
Chain of Peroxisome proliferator-activated receptor delta (Homo sapiens) (Q03181 whole entry, looked up): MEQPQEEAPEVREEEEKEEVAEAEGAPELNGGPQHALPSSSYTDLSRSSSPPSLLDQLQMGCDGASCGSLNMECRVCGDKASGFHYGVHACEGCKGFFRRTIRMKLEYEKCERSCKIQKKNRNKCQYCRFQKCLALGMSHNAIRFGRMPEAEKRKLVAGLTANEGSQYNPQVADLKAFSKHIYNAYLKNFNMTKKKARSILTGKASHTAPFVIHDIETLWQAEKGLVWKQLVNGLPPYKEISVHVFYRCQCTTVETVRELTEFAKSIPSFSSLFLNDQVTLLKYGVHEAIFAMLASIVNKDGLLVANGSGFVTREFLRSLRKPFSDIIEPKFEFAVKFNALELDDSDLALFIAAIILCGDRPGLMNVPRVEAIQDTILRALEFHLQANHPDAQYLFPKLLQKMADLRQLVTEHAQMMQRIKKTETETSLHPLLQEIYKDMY
Chain of Vitamin D3 receptor (Homo sapiens) (P11473 whole entry, looked up): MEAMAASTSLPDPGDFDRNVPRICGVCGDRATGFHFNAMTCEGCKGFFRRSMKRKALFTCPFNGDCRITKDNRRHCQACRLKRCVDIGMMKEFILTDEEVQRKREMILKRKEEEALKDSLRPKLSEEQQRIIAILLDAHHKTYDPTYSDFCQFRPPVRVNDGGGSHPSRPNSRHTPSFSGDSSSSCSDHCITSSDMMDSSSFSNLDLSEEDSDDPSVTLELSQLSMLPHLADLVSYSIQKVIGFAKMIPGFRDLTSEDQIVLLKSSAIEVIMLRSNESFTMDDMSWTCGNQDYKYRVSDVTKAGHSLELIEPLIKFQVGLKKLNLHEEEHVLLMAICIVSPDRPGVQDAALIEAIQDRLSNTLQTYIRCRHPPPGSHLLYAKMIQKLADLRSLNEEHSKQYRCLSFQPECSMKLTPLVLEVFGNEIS
Chain of Retinoic acid receptor RXR-alpha (Homo sapiens) (P19793 whole entry, looked up): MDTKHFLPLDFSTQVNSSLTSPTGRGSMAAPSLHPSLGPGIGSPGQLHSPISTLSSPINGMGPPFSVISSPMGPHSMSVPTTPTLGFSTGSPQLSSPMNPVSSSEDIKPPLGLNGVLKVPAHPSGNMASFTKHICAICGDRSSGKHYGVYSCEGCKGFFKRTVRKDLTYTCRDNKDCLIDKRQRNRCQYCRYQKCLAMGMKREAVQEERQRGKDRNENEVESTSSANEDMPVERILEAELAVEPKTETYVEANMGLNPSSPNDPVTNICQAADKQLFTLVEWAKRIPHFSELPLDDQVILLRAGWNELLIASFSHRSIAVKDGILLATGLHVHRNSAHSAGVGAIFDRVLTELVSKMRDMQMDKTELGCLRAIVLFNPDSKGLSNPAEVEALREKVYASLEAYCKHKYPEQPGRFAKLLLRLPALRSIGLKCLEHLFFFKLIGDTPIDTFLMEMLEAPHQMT
Chain of Bile acid receptor (Homo sapiens) (Q96RI1 whole entry, looked up): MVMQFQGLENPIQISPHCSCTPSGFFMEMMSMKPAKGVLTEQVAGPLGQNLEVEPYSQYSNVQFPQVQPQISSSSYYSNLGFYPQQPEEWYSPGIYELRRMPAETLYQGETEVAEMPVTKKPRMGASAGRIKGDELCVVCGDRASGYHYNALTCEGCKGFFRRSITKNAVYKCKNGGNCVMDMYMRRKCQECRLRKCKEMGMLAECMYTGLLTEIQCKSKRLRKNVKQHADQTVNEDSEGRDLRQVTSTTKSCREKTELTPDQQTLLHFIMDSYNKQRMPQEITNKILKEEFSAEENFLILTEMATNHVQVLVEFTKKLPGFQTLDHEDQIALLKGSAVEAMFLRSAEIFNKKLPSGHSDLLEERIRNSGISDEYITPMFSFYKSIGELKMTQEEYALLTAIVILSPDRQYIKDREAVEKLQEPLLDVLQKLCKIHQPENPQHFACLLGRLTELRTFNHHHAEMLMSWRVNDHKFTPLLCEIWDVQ
Chain of Nuclear receptor subfamily 1 group I member 2 (Rattus norvegicus) (Q9R1A7 whole entry, looked up): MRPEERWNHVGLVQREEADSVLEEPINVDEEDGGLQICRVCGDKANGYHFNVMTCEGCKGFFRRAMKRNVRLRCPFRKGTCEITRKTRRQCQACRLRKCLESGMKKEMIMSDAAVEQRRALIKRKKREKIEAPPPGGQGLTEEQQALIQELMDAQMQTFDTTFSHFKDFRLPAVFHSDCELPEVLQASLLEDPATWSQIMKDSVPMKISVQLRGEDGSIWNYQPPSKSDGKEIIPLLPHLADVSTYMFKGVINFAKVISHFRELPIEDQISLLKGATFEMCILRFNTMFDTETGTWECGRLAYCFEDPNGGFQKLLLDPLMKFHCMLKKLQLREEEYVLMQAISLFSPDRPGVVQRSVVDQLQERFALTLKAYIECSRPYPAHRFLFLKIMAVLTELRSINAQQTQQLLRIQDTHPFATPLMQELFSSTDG
Chain of Peroxisome proliferator-activated receptor alpha (Homo sapiens) (Q07869 whole entry, looked up): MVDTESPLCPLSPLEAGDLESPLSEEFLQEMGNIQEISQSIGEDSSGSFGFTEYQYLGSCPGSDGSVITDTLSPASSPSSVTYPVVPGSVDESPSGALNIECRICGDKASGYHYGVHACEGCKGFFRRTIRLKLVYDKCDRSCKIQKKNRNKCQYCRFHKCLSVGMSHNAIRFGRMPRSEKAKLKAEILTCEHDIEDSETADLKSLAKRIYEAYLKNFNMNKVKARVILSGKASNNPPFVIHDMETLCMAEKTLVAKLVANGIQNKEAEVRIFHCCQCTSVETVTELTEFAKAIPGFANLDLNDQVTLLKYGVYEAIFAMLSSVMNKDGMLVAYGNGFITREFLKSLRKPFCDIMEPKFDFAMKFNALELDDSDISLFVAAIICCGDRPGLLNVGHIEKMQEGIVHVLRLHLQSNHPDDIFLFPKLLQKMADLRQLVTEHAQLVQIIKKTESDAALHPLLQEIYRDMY
Chain of Glucocorticoid receptor (Homo sapiens) (P04150 whole entry, looked up): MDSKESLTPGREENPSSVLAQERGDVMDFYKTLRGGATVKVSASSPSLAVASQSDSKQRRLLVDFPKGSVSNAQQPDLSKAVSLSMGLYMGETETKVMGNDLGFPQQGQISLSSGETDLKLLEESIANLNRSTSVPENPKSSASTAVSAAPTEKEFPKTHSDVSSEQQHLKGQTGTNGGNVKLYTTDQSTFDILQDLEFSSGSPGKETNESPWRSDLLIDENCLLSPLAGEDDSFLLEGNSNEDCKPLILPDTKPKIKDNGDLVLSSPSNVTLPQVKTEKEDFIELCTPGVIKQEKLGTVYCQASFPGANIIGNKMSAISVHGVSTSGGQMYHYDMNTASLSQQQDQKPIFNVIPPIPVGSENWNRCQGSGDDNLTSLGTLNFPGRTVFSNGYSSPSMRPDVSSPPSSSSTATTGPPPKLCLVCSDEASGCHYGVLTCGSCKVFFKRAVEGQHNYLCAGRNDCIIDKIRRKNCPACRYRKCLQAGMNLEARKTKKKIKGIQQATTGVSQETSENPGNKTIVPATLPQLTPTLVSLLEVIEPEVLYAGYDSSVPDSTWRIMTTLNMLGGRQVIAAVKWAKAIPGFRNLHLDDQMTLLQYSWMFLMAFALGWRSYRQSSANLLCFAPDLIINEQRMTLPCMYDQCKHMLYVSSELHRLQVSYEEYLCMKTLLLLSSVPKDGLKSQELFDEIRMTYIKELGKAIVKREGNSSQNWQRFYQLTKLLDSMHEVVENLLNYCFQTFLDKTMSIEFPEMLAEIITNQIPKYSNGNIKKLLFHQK
Chain of Peroxisome proliferator-activated receptor gamma (Homo sapiens) (P37231 whole entry, looked up): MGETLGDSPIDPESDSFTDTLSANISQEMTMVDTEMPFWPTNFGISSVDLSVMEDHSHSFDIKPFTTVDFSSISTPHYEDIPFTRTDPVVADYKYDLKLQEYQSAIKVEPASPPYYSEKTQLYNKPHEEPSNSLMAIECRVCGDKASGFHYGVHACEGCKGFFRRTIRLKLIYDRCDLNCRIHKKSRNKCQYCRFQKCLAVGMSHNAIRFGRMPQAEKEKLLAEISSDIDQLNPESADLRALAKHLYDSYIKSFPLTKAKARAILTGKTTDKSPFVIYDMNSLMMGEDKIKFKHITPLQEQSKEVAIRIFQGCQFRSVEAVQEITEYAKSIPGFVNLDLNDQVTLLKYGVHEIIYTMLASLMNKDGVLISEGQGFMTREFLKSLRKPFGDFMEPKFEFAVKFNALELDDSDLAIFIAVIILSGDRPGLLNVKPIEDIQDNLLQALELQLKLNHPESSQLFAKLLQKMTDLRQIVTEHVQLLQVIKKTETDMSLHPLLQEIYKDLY

Cc1cc(C)nc(Nc2ccccc2)n1
-7.16%: max response [12]
inactive: activation [1] -19% | Potency [2] | outcome [3] | Potency [5] | Potency [6] | Potency [7] | outcome [8] | Potency [10] | Potency [11] | max response [13] -45.9% | activity change % (negative = inhibition) [14] -4.91% | activation [15] -0.291% | activation [16] -2.63% | activation [17] 7.09% | max response [18] 5.23% | max response [19] -15.1% | Potency [20] | max response [21] 11.4% | outcome [22]
-19.7%: max response [4]
1.3%: max response [9]

CCc1nn(C)c(C(=O)NCc2ccc(C(C)(C)C)cc2)c1Cl
inactive: activation [23] 2.45% | outcome [8] | activation [16] 2.69% | activation [17] 6.31% | Potency [24] | max response [19] -25.1%
active: Potency [15] 355 nM

CCOP(=O)(OCC)Oc1ccc([N+](=O)[O-])cc1
-4.35%: max response [9]
-45.6%: max response [4]
inactive: activation [23] 2.69% | outcome [3] | Potency [5] | Potency [10] | Potency [11] | activity change % (negative = inhibition) [14] -16.8% | activation [16] 0.546% | activation [17] 0.386% | max response [18] -2.58% | Potency [24] | max response [25] -9.88% | max response [19] -2.61% | Potency [20] | max response [21] 3.26%
